According to PubChem BioAssay AID1159580 (chemical genetic matrix, 2015):
Several values for one entry are separate records, joined by “and”; a condition that tells them apart may be missing. Identical values can stand only once. About 2,000 (36%) of roughly 5,500 compounds were called active. Inconclusive results (about 18%) are left out. Cut-off read from the data, not from the text of the source: active = normalized growth mostly below about 0.91 (no sharp cut-off); inconclusive = no clear call, values can overlap the other calls; inactive = mostly above about 0.92. The list shows a part of the results.

Test: chemical genetic growth profiling, strain panel (AID 1159580);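 note: tested at 20 µM; growth read once vehicle control cultures reached saturation at 30 °C; 1 = growth at the plate median or of vehicle wells; lower values mean less growth of the strain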
Conditions: S. cerevisiae deletion strains, growth OD

Measured: normalized growth

Cc1c(OCC(F)(F)F)ccnc1CS(=O)c1nc2ccccc2[nH]1 (stereo not given)
0.937 (inactive) and 0.468 (active): locus YJL095W, strain BCK1, stronger effect = lower value
inactive: locus YAL013W, strain DEP1, stronger effect = lower value 0.992 | locus YAL021C, strain ccr4, stronger effect = lower value 1.01 | locus YAL026C, strain drs2, stronger effect = lower value 1.02 | locus YAL030W, strain snc1, stronger effect = lower value 1.03 | locus YAL040C, strain CLN3, stronger effect = lower value 0.959 | locus YBL061C, strain skt5, stronger effect = lower value 1.02 | locus YBR009C, strain hhf1, stronger effect = lower value 1.02 | locus YBR021W, strain FUR4, stronger effect = lower value 0.948 | locus YBR023C, strain chs3, stronger effect = lower value 1.02 | locus YBR171W, strain sec66, stronger effect = lower value 1.02 | locus YBR229C, strain ROT2, stronger effect = lower value 0.982 | locus YBR231C, strain swc5, stronger effect = lower value 1.05 | locus YBR279W, strain paf1, stronger effect = lower value 1 | locus YCL011C, strain gbp2, stronger effect = lower value 1.01 | locus YCL016C, strain dcc1, stronger effect = lower value 1.01 | locus YCL029C, strain bik1, stronger effect = lower value 0.971 | locus YCL061C, strain MRC1 (second series), stronger effect = lower value 0.997 | locus YCL061C, strain MRC1, stronger effect = lower value 1.02 | locus YCL069W, strain vba3, stronger effect = lower value 1 | locus YCR088W, strain abp1, stronger effect = lower value 1.01 | locus YDL005C, strain med2, stronger effect = lower value 1.02 | locus YDL035C, strain GPR1, stronger effect = lower value 0.997 | locus YDL040C, strain nat1, stronger effect = lower value 1.03 | locus YDL074C, strain BRE1, stronger effect = lower value 0.937 | locus YDL101C, strain DUN1, stronger effect = lower value 0.959 | locus YDL134C, strain PPH21, stronger effect = lower value 0.997 | locus YDL185W, strain tfp1, stronger effect = lower value 0.98 | locus YDL192W, strain arf1, stronger effect = lower value 0.977 | locus YDR001C, strain nth1, stronger effect = lower value 1.01 | locus YDR069C, strain doa4, stronger effect = lower value 1.01 | locus YDR101C, strain arx1, stronger effect = lower value 0.985 | locus YDR137W, strain rgp1, stronger effect = lower value 1.01 | locus YDR150W, strain NUM1, stronger effect = lower value 0.996 | locus YDR159W, strain sac3, stronger effect = lower value 1.02 | locus YDR162C, strain NBP2, stronger effect = lower value 0.976 | locus YDR195W, strain ref2 1.02 | locus YDR297W, strain sur2, stronger effect = lower value 1.02 | locus YDR318W, strain mcm21, stronger effect = lower value 0.959 | locus YDR334W, strain swr1, stronger effect = lower value 1.01 | locus YDR335W, strain msn5, stronger effect = lower value 1.01 | locus YDR363W, strain ESC2, stronger effect = lower value 0.933 | locus YDR388W, stronger effect = lower value 0.987 | locus YDR392W, strain spt3, stronger effect = lower value 1.03 | locus YDR502C, strain sam2, stronger effect = lower value 0.94 | locus YEL003W, strain gim4, stronger effect = lower value 1.03 | locus YEL037C, strain rad23, stronger effect = lower value 1.01 | locus YEL061C, strain CIN8 (second series), stronger effect = lower value 1.03 | locus YEL061C, strain CIN8, stronger effect = lower value 0.999 | locus YER002W, strain NOP16, stronger effect = lower value 1.02 | locus YER015W, strain faa2, stronger effect = lower value 1.02 | locus YER016W, strain bim1, stronger effect = lower value 1.03 | locus YER110C, stronger effect = lower value 0.969 | locus YER111C, strain swi4, stronger effect = lower value 1.01 | locus YER155C, strain BEM2 (second series), stronger effect = lower value 1.01 | locus YER155C, strain BEM2, stronger effect = lower value 0.988 | locus YER167W, strain BCK2, stronger effect = lower value 0.987 | locus YFR010W, strain ubp6, stronger effect = lower value 1.02 | locus YGL086W, strain mad1, stronger effect = lower value 0.987 | locus YGL167C, strain pmr1, stronger effect = lower value 1.03 | locus YGL173C, strain kem1, stronger effect = lower value 1.04 | locus YGL227W, strain vid30, stronger effect = lower value 1.02 | locus YGL240W, strain doc1, stronger effect = lower value 1.02 | locus YGL248W, strain PDE1, stronger effect = lower value 0.988 | locus YGL253W, strain hxk2, stronger effect = lower value 1.01 | locus YGR078C, strain PAC10, stronger effect = lower value 0.945 | locus YGR135W, strain pre9, stronger effect = lower value 0.944 | locus YGR229C, strain SMI1, stronger effect = lower value 0.951 | locus YGR252W, strain gcn5, stronger effect = lower value 0.943 | locus YHR013C, strain ard1, stronger effect = lower value 0.999 | locus YHR027C, strain rpn1, stronger effect = lower value 1.01 | locus YHR079C, strain IRE1 (second series), stronger effect = lower value 0.976 | locus YHR094C, strain hxt1, stronger effect = lower value 0.994 | locus YHR129C, strain ARP1, stronger effect = lower value 0.991 | locus YHR142W, strain chs7, stronger effect = lower value 1.02 | locus YHR200W, strain rpn10, stronger effect = lower value 0.963 | locus YIL066C, strain RNR3, stronger effect = lower value 0.975 | locus YIL073C, strain SPO22, stronger effect = lower value 1.04 | locus YIL125W, strain kgd1, stronger effect = lower value 0.952 | locus YIR030C, strain dcg1, stronger effect = lower value 0.995 | locus YJL092W, strain hpr5, stronger effect = lower value 1.01 | locus YJL095W, strain BCK1 (second series), stronger effect = lower value 1.02 | locus YJL115W, strain asf1, stronger effect = lower value 1.03 | locus YJL129C, strain trk1, stronger effect = lower value 1.04 | locus YJL134W, strain LCB3, stronger effect = lower value 1 | locus YJL154C, strain vps35, stronger effect = lower value 1.01 | locus YJL164C, strain tpk1, stronger effect = lower value 1.02 | locus YJL166W, strain qcr8, stronger effect = lower value 1.03 | locus YJL168C, strain set2, stronger effect = lower value 0.982 | locus YJL187C, strain SWE1 (second series), stronger effect = lower value 0.951 | locus YJR043C, strain POL32, stronger effect = lower value 0.979
active: locus YGL078C, strain dbp3, stronger effect = lower value 0.898 | locus YHR079C, strain IRE1, stronger effect = lower value 0.632 | locus YJR066W, strain TOR1, stronger effect = lower value 0.767
0.996 (inactive) and 0.482 (active): locus YHR030C, strain SLT2, stronger effect = lower value
